# In PubChem BioAssay (EPA / NIEHS):
# Records with an inconclusive call do not appear. Active and inactive are the calls of the source. Rule for the calls, unless noted: active = hit-call score of the fitted dose curve at least 0.9, where 1 is the maximum; inconclusive = response in the unintended direction; inactive = score below 0.9.
# Columns and labels:
# [1] = target: rat Corticotropin Releasing Factor Receptor (CRF), Crhr1 (gene 58959) (UniProt P35353); assay: NVS_GPCR_rCRF: NovaScreen (NVS) G Protein-Coupled Receptor Assay for rat Corticotropin Releasing Factor Receptor (CRF) (AID 2283300)
# Outline: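 Single-concentration (25 uM, duplicate) radioligand binding on rat cortical membrane preparations, counted by scintillation after 2 h. Activity scored as signal loss relative to DMSO negative control.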
# [2] = target: Voltage-dependent N-type calcium channel subunit alpha-1B (Rattus norvegicus) (UniProt Q02294); assay: NVS_IC_rCaChN: NovaScreen (NVS) Ion Channel Assay for rat Calcium Channel, Type N (CaChN) (AID 2283317)
# [3] = TOX21_TRB_BLA_Agonist_Followup_viability: Viability Assessment in the Tox21 Thyroid Hormone Receptor beta Agonism Beta-lactamase (BLA) Follow-Up Assay (AID 2283956)
# Outline: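 Viability was read as CellTiter-Glo luminescence in the same wells as the TRb-bla agonist read-out. HEK293T GAL4-TRb LBD cells were treated for 18 h (37C, 5% CO2) at 11 concentrations in triplicate. Fits were bidirectional versus DMSO baseline.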
# PPP2CA (gene 5515) = PPP2CA (gene 5515) (UniProt P67775); assay: NVS_ENZ_hPPP2CA: NovaScreen (NVS) Enzymatic Assay for human Protein Phosphatase 2 Aatalytic subunit Alpha (PPP2CA) (AID 2283199)
# Outline: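 Cell-free phosphatase activity: fluorescent substrate turnover by recombinant human enzyme, resolved by mobility shift at 1.33 h. Compounds passing the 25 uM duplicate primary screen were rerun in singleton series with a 50 uM top concentration.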
# [4] = target: human Protein Tyrosine Phosphatase Receptor Type C (PTPRC), PTPRC (gene 5788) (UniProt P08575); assay: NVS_ENZ_hPTPRC: NovaScreen (NVS) Enzymatic Assay for human Protein Tyrosine Phosphatase Receptor Type C (PTPRC) (AID 2283212)
# Outline: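 Absorbance-based phosphatase activity of human PTPRC protein extracted from yeast was measured 1 h post-dosing. Compounds first tested at 25 uM in duplicate, then those passing threshold in singleton concentration series to 50 uM.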
# [5] = target: human Raf-1 Proto-Oncogene, serine/threonine Kinase (RAF1), RAF1 (gene 5894) (UniProt P04049); assay: NVS_ENZ_hRAF1: NovaScreen (NVS) Enzymatic Assay for human Raf-1 Proto-Oncogene, serine/threonine Kinase (RAF1) (AID 2283216)
# Outline: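 Single-point screening at 25 uM (duplicate), followed by singleton concentration-response to 50 uM maximum for chemicals exceeding threshold. Enzyme activity from fluorescent substrate-product mobility-shift separation after 1 h, relative to DMSO.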
# [6] = target: human Tyrosine Protein Kinase Receptor Tie-2 (Tie2), TEK (gene 7010) (UniProt Q02763); assay: NVS_ENZ_hTie2: NovaScreen (NVS) Enzymatic Assay for human Tyrosine Protein Kinase Receptor Tie-2 (Tie2) (AID 2283225)
# Outline: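 Substrate and product were separated by mobility shift and detected by fluorescence after a 1-hour reaction with recombinant Tie2. Chemicals passing a 25 uM single-point screen were titrated to a maximum of 50 uM. Results were normalized to DMSO baseline.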
# [7] = target: rat Acetylcholinesterase (AChE), Ache (gene 83817) (UniProt P37136); assay: NVS_ENZ_rAChE: NovaScreen (NVS) Enzymatic Assay for rat Acetylcholinesterase (AChE) (AID 2283233)
# Outline: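 Compounds first screened at 25 uM in duplicate, then those passing threshold tested in concentration series up to 50 uM, against AChE from rat brain membranes. Enzyme activity read by absorbance at 0.33 h; inhibition scored versus DMSO.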
# [8] = system: rat Monoamine Oxidase, MAO-A, Peripheral (MAOAP), gene 29253; assay: NVS_ENZ_rMAOAP: NovaScreen (NVS) Enzymatic Assay for rat Monoamine Oxidase, MAO-A, Peripheral (MAOAP) (AID 2283237)
# Outline: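 Scintillation counting tracked MAO-A activity in a cell-free rat liver mitochondrial membrane prep, read 1.17 hours after compound addition. Single-point duplicate testing at 25 uM preceded concentration-response follow-up; activity was fitted relative to DMSO.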
# [9] = system: rat Monoamine Oxidase, MAO-A, Central (MAOAC), gene 29253; assay: NVS_ENZ_rMAOAC: NovaScreen (NVS) Enzymatic Assay for rat Monoamine Oxidase, MAO-A, Central (MAOAC) (AID 2283243);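 note: potency refers to inhibition seen as signal drop below DMSO baseline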
# Outline: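 Scintillation read-out of MAO-A activity in rat brain lysate, 1.5 h post-dosing. Primary single-concentration screen: 25 uM, duplicate; actives re-tested in concentration series. DMSO = negative control/baseline.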
# [10] = target: Bile acid receptor (Homo sapiens) (UniProt Q96RI1); assay: NVS_NR_hFXR_Agonist: NovaScreen (NVS) Nuclear Receptor Binding Assay for human Farnesoid X Receptor Agonism (FXR) (AID 2283347)
# Outline: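 Agonist-mode FXR assay read by time-resolved FRET 1 h after compound addition, using isolated human receptor protein without cells. Duplicate 25 uM single-point primary screen, concentration series for confirmed actives; DMSO as baseline.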
# [11] = ATG_M_32_XSP2: Attagene TRANS-FACTORIAL Multi-Species (XSP2) HepG2 Assay for M19 Transcription Factor (Internal Marker) (AID 2283826)
# Outline: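 Total RNA is taken from compound-treated HepG2 cells after 24 h and reverse-transcribed; reporter cDNA is PCR-amplified, end-labelled with 6-FAM, digested with HpaI for 2h at 37 C and sized by capillary electrophoresis. Activity is fitted in the positive direction against DMSO.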
# [12] = CCTE_Harrill_HTTr_Apoptosis_PRF_DMEM_12hr: (Pilot) CCTE's 12-hour Apoptosis Assessment for the High-Throughput Transcriptomics (HTTr) Platform, in MCF-7 cells cultured in phenol red-free DMEM + 10% charcoal-stripped fetal bovine serum, Harrill Lab (AID 2283985; active = hit-call score of the fitted dose curve at least 0.9, where 1 is the maximum; inactive = score below 0.9)
# Outline: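 Caspase-3/7 activity by CellEvent Green high content imaging after 12 h compound exposure (eight concentrations) in MCF-7 grown in phenol red-free DMEM plus 10% charcoal-stripped serum; DMSO as baseline.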
# [13] = target: Norway rat Vesicular Monoamine Transporter (VMAT2), neurotransmitter transporter, Slc18a2 (gene 25549) (UniProt Q01827); assay: NVS_TR_rVMAT2: NovaScreen (NVS) Transporter Assay for Norway rat Vesicular Monoamine Transporter (VMAT2), neurotransmitter transporter (AID 2283376);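 note: actives lower the bound radioligand signal below the DMSO level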
# Outline: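 Binding endpoint from rat forebrain tissue, cell-free; 1 h incubation; filtered radioligand counted; 25 uM duplicate primary then dose series; DMSO negative control.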
# [14] = target: rat Adenylate Cyclase, Forskolin Stimulated, Adcy5 (gene 64532) (UniProt Q04400); assay: NVS_ENZ_rACFSKBinding: NovaScreen (NVS) Enzymatic Assay for rat Adenylate Cyclase, Forskolin Stimulated (AID 2283232)
# Outline: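 Chemicals were first tested at 25 uM in duplicate, then hits run as concentration series with top concentration 50 uM. Enzyme source was rat forebrain membranes; radiometric filter read-out after 1 h, referenced to DMSO.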
# [15] = target: rat Monoamine Oxidase, MAO-B, Central (MAOBC), Maob (gene 25750) (UniProt P19643); assay: NVS_ENZ_rMAOBC: NovaScreen (NVS) Enzymatic Assay for rat Monoamine Oxidase, MAO-B, Central (MAOBC) (AID 2283238)
# Outline: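 Here MAO-B activity in rat brain preparations is quantified radiometrically, counts taken at 1.17 hours. Concentration-response runs reach 50 uM, with plate controls, and values are fitted as loss of signal from the DMSO baseline.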
# [16] = target: rat Monoamine Oxidase, MAO-B, Peripheral (MAOBP), Maob (gene 25750) (UniProt P19643); assay: NVS_ENZ_rMAOBP: NovaScreen (NVS) Enzymatic Assay for rat Monoamine Oxidase, MAO-B, Peripheral (MAOBP) (AID 2283242)
# [17] = target: rat Oxytocin Receptor (OXT), Oxtr (gene 25342) (UniProt P70536); assay: NVS_GPCR_rOXT: NovaScreen (NVS) G Protein-Coupled Receptor Assay for rat Oxytocin Receptor (OXT) (AID 2283330)
# Outline: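 Binding to rat uterine membrane receptor was followed by scintillation counting of filter-trapped radioligand after 1 h. A 25 uM duplicate single-point screen preceded concentration series with a top of 50 uM. Signal loss was analysed relative to DMSO.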
# Sequence of rat Corticotropin Releasing Factor Receptor (CRF), Crhr1 (gene 58959) (P35353 whole entry, looked up): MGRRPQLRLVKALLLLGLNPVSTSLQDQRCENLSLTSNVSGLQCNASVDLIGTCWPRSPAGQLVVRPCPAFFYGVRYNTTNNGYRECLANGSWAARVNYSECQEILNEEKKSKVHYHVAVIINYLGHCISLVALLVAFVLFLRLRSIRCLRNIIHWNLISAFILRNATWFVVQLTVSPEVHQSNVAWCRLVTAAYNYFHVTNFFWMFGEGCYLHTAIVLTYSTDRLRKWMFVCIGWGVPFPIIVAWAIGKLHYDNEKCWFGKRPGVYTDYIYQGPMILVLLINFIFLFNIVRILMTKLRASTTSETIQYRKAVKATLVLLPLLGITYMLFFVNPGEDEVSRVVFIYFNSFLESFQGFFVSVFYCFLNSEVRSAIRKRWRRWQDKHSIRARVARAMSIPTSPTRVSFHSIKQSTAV
# Sequence of rat Monoamine Oxidase, MAO-B, Central (MAOBC), Maob (gene 25750) (P19643 whole entry, looked up): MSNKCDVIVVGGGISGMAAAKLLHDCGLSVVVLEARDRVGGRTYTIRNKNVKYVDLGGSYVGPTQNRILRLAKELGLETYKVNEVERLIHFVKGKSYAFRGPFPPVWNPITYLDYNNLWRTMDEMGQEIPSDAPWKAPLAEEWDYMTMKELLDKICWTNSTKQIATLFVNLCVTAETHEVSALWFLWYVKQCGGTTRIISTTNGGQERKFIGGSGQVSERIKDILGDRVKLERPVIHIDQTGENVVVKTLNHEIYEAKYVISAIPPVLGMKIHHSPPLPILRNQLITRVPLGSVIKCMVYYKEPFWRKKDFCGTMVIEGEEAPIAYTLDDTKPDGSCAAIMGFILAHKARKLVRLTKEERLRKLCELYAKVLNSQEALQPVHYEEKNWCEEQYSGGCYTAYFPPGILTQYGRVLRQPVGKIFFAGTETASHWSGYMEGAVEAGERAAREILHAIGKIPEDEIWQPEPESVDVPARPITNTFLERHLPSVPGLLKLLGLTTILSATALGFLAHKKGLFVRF
# Sequence of rat Monoamine Oxidase, MAO-B, Peripheral (MAOBP), Maob (gene 25750) (P19643 whole entry, looked up): as above
# Sequence of Norway rat Vesicular Monoamine Transporter (VMAT2), neurotransmitter transporter, Slc18a2 (gene 25549) (Q01827 whole entry, looked up): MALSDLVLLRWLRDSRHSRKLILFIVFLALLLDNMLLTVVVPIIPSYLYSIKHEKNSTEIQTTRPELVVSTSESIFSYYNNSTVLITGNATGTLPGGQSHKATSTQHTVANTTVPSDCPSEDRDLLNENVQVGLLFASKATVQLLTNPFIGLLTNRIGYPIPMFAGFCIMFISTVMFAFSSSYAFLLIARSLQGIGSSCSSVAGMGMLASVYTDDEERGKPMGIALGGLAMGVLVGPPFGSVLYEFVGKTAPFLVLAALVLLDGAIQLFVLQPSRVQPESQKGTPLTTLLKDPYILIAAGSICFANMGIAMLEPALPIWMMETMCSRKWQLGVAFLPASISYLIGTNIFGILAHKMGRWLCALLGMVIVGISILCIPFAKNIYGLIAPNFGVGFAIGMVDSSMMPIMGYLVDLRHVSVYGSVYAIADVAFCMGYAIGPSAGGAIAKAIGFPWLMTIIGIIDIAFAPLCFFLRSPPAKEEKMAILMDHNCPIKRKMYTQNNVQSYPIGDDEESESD
# Sequence of human Tyrosine Protein Kinase Receptor Tie-2 (Tie2), TEK (gene 7010) (Q02763 whole entry, looked up): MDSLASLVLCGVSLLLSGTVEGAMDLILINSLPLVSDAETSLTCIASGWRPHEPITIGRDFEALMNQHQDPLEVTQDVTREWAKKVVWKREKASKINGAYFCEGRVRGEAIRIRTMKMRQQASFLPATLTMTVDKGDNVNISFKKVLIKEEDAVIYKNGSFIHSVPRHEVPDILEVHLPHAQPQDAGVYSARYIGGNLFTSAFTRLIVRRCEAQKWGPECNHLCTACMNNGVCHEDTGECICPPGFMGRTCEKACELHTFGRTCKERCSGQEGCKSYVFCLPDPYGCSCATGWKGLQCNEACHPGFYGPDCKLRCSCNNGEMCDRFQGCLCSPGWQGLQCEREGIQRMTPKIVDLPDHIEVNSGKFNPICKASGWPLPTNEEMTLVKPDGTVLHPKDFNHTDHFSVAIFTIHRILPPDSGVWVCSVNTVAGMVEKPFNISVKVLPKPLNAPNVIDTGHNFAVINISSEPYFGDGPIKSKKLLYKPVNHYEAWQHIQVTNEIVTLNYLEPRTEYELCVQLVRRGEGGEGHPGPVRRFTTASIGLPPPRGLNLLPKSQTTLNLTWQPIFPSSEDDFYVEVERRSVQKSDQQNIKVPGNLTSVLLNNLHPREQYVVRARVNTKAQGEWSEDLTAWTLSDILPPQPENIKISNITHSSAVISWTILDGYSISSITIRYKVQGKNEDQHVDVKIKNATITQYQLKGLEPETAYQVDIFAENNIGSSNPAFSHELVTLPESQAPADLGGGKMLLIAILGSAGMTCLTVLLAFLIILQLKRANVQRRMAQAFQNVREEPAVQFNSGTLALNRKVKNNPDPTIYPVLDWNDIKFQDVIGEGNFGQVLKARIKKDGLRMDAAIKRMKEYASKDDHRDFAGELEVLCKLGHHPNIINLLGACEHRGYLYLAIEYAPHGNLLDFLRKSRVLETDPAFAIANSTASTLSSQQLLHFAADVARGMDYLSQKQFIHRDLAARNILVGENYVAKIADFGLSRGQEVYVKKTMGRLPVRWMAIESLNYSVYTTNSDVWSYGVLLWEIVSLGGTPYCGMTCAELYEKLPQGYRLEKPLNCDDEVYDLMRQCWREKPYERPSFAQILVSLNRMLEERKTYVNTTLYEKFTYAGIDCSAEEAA
# Sequence of rat Acetylcholinesterase (AChE), Ache (gene 83817) (P37136 whole entry, looked up): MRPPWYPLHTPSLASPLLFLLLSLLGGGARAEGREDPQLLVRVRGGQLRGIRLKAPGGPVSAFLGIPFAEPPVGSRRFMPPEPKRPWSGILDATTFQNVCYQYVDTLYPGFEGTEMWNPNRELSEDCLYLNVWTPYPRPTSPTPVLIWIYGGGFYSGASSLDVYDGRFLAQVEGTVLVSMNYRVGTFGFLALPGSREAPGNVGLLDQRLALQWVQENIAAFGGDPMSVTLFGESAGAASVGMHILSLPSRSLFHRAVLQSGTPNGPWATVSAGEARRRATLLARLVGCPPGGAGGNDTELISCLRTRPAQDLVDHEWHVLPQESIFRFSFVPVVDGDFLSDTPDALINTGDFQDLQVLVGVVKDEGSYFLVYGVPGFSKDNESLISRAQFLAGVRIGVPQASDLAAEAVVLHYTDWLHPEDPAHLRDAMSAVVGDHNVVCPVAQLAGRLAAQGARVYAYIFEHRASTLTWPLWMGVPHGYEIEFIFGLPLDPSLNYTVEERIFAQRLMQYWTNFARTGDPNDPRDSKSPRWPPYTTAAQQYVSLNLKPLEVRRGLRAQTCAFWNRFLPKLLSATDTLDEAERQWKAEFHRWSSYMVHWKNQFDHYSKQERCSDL
# Sequence of rat Adenylate Cyclase, Forskolin Stimulated, Adcy5 (gene 64532) (Q04400 whole entry, looked up): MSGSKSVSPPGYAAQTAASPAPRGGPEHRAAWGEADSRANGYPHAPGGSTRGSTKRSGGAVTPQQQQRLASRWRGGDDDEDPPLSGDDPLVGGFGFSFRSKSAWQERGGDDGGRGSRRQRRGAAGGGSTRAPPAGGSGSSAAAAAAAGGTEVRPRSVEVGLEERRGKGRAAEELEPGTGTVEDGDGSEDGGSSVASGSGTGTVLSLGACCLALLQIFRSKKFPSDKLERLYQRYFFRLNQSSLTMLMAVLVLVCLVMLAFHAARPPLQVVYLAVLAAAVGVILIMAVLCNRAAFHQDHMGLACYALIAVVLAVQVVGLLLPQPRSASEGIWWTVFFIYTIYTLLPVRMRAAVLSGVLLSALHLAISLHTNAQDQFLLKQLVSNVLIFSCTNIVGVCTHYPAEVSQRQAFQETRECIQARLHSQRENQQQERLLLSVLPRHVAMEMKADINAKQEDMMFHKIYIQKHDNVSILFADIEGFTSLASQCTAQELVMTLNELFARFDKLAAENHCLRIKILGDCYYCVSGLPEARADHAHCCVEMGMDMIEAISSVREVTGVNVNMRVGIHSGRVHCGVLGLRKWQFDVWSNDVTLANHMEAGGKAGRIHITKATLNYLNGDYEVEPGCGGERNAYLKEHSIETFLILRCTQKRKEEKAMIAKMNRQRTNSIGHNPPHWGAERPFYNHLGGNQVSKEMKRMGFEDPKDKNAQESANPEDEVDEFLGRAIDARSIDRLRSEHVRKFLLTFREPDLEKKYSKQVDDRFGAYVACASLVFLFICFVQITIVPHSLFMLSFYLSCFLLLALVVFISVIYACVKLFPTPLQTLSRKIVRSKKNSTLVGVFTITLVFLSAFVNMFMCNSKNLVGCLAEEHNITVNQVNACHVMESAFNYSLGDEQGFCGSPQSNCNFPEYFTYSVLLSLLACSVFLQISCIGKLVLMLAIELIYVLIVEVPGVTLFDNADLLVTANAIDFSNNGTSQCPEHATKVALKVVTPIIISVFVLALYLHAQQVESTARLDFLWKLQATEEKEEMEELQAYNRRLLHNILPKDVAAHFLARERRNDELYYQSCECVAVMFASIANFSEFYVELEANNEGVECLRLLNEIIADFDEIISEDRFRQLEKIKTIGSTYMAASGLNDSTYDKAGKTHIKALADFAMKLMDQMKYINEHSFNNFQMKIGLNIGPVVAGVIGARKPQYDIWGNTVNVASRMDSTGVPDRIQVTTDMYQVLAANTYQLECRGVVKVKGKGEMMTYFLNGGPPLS
# Sequence of Bile acid receptor (Homo sapiens) (Q96RI1 whole entry, looked up): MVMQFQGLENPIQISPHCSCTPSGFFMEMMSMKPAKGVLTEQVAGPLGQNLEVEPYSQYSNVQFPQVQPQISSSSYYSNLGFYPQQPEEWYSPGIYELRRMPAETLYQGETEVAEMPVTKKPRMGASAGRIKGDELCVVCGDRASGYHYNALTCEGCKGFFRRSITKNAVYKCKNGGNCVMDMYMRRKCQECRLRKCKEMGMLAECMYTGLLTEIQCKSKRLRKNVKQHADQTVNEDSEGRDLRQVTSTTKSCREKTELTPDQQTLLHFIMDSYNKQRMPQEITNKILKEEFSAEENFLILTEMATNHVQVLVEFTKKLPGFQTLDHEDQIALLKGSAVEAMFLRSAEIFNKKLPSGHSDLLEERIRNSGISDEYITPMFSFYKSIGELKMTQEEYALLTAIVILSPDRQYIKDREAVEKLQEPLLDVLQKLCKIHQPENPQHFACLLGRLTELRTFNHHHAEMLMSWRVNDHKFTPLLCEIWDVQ
structure (smiles),measurement,setting,value
Cc1cc(C)c(O)c(C)c1,outcome,[1],inactive
CCCOc1ccc(S(=O)(=O)N2CCN(CC)CC2)cc1-c1nc2c(CC)n(Cc3ccccn3)nc2c(=O)[nH]1,outcome,[2],inactive
CC(C)=CCC/C(C)=C\CO,outcome,[3],inactive
CC(=O)CC(c1ccccc1)c1c(O)c2ccccc2oc1=O (stereo unspecified),outcome,PPP2CA (gene 5515),inactive
NC(=O)N1C(=O)C(C(=O)c2cc(Cl)cs2)c2cc(F)c(Cl)cc21 (stereo unspecified),outcome,[4],inactive
C[C@]12C[C@H](O)[C@H]3[C@@H](CCC4=CC(=O)CC[C@@]43C)[C@@H]1CC[C@@H]2C(=O)CO,outcome,[4],inactive
Cc1ccc2ncccc2c1,outcome,[5],inactive
same,outcome,[6],inactive
CC(C)c1cccc(C(C)C)c1N1C(=O)c2ccc(O)cc2C1=O,outcome,[6],inactive
CN1CCN(Cc2cc(-c3ccc4[nH]c(=O)oc4c3)co2)[C@@H](c2ccc(F)cc2)C1,outcome,[7],inactive
same,AC50,[8],18.2 µM (active)
same,AC50,[9],22 µM (active)
O=c1c(O)c(-c2ccc(O)c(O)c2)oc2cc(O)cc(O)c12,AC50,[8],17.2 µM (active)
same,AC50,[9],9.38 µM (active)
CC/C(=C\C(=N/O)C(N)=O)C(C)[N+](=O)[O-] (stereo unspecified),outcome,[2],inactive
Cc1c(C)c2c(c(C)c1O)CCC(C)(COc1ccc(CC3SC(=O)NC3=O)cc1)O2 (stereo unspecified),outcome,[10],inactive
same,outcome,[11],inactive
same,outcome,[12],inactive
CCCCCCCCOC(=O)c1cc(O)c(O)c(O)c1,outcome,[10],inactive
Cc1[nH]cnc1C[C@H]1CCc2c(C)c3ccccc3n2C1=O,AC50,[13],0.755 µM (active)
CC(C)(c1cc(Br)c(O)c(Br)c1)c1cc(Br)c(O)c(Br)c1,outcome,[11],inactive
Nc1ccc(Nc2ccccc2)cc1,AC50,[14],39.6 µM (active)
same,AC50,[15],10.4 µM (active)
c1ccc2ncccc2c1,outcome,[15],inactive
CCCC[C@H]1CN(CC2CCOCC2)C(=O)OC12CCN(C1(C)CCN(C(=O)c3c(C)ncnc3C)CC1)CC2,outcome,[16],inactive
C1CCC(SSC2CCCCC2)CC1,outcome,[1],inactive
C[C@@H]1C[C@H]2[C@@H]3CCC4=CC(=O)C=C[C@]4(C)[C@@]3(F)[C@@H](O)C[C@]2(C)[C@@]1(O)C(=O)COP(=O)(O)O,outcome,[2],inactive
Nc1ccc(S(=O)(=O)Nc2nccs2)cc1,outcome,[3],inactive
O=C1c2c(O)ccc(Nc3ccc(CCO)cc3)c2C(=O)c2c([N+](=O)[O-])ccc(O)c21,AC50,[7],1.91 µM (active)
same,outcome,[13],inactive
CCC(C)(C)C1CCC(O)CC1 (stereo unspecified),outcome,[15],inactive
same,outcome,[1],inactive
same,outcome,[11],inactive
NC(=Nc1ccccc1)Nc1ccccc1,outcome,[16],inactive
CS(=O)(=O)OCCCCOS(C)(=O)=O,outcome,[15],inactive
same,outcome,[16],inactive
c1ccc(Oc2ccccc2)cc1,outcome,[7],inactive
CCn1nc(C)c2c1C(=O)NCC(c1ccc(O)cc1)=N2,outcome,[7],inactive
same,AC50,[8],5.25 µM (active)
CCCCCC(C)OC(=O)COc1ccc(Cl)c2cccnc12 (stereo unspecified),outcome,[15],inactive
CCCN(CCC)c1c([N+](=O)[O-])cc(C(F)(F)F)c(N)c1[N+](=O)[O-],outcome,[6],inactive
same,outcome,[17],inactive
NC(=O)N(O)[C@@H]1COc2cc(OCc3ccccc3)ccc21,AC50,[15],12.2 µM (active)
CCCC(=O)OCCC(C)C,outcome,[7],inactive
same,outcome,[2],inactive
CC(=O)OCCC(C)C,outcome,[6],inactive
same,outcome,[2],inactive
CCCCCCC(C=O)=Cc1ccccc1,outcome,[16],inactive
Cc1oc(-c2ccccc2)nc1CCOc1ccc(C[C@H](Nc2ccccc2C(=O)c2ccccc2)C(=O)O)cc1,AC50,[15],25 µM (active)
same,outcome,[16],inactive
same,outcome,[11],inactive
same,outcome,[12],inactive
C#C[C@]1(O)CC[C@H]2[C@@H]3CCC4=CC(=O)CC[C@@H]4[C@H]3CC[C@@]21C,outcome,[6],inactive
same,outcome,[15],inactive
CC1=C(/C=C/C(C)=C/C=C/C(C)=C/C(=O)O)C(C)(C)CCC1,outcome,[16],inactive
same,outcome,[3],inactive
O=c1ccc2ccccc2o1,AC50,[15],12.5 µM (active)
same,AC50,[16],13.5 µM (active)
C=CN1CCCC1=O,outcome,[15],inactive
Clc1ccc2c(Cl)ccnc2c1,AC50,[9],20.8 µM (active)
CCc1ccc(CCOc2ccc(CC3SC(=O)NC3=O)cc2)nc1 (stereo unspecified),AC50,[15],6 µM (active)
CCOC(=O)[C@H](C)Oc1ccc(Oc2nc3ccc(Cl)cc3o2)cc1,AC50,[15],1.57 µM (active)
same,AC50,[16],15.9 µM (active)
same,AC50,[9],17.4 µM (active)
COC(=O)c1ccc(CNS(C)(=O)=O)cc1S(=O)(=O)NC(=O)Nc1nc(OC)cc(OC)n1,AC50,[16],35.5 µM (active)
COC(=O)c1ccc(C(=O)OC)cc1,AC50,[15],25 µM (active)
same,outcome,[13],inactive
NC(=O)Cn1c(=O)cc(CCN2CCN(c3nccc4sccc34)CC2)c2ccc(F)cc21,outcome,[7],inactive
O=C1NS(=O)(=O)c2ccccc21,outcome,[16],inactive
CCCCCCCCCCCC[N+](C)(C)C,outcome,[7],inactive
same,AC50,[15],9.12 µM (active)
same,AC50,[9],25 µM (active)
O=c1c2ccccc2oc2ccccc12,AC50,[9],7.58 µM (active)
Cc1cccc(C)c1O,outcome,[15],inactive
CC(C)CCCCCCOC(=O)C1CCCCC1C(=O)OCCCCCCC(C)C (stereo unspecified),outcome,[7],inactive
OCC(CO)(CBr)CBr,outcome,[16],inactive
same,outcome,[13],inactive
CCCCCCCCCCCCCC[N+](C)(C)C,AC50,[7],21.3 µM (active)
same,AC50,[9],31.1 µM (active)
Nc1ccc(N)c([N+](=O)[O-])c1,outcome,[7],inactive
CC(N)=O,outcome,[16],inactive
same,outcome,[9],inactive
O=c1[nH]sc2ccccc12,AC50,[14],16.2 µM (active)
same,AC50,[16],19.2 µM (active)
same,AC50,[1],17 µM (active)
S=C(NC1CCCCC1)NC1CCCCC1,AC50,[7],17.2 µM (active)
